This is an account of results in PubChem BioAssay (EPA / NIEHS).

Experiment [1] is described as follows: ATG_RORE_CIS: Attagene CIS-FACTORIAL HepG2 Assay for human RAR-related Orphan Receptor Element (RORE) (AID 2282959). The conditions noted are these: HepG2 Attagene cis-factorial RORE reporter, mRNA; actives raise or lower the signal. In outline: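 Measured here: transcript induction of a cis-regulated reporter in HepG2 cells transiently transfected via FuGene 6. After 24 h, RNA was processed by RT-PCR and fluorescent capillary electrophoresis; DMSO defined baseline activity.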

Experiment [2] is described as follows: ATG_Sox_CIS: Attagene CIS-FACTORIAL HepG2 Assay for human SRY-box transcription factor (SOX) (AID 2282960). The settings on record: HepG2 Attagene cis-factorial SOX reporter, mRNA; actives raise or lower the signal. The essentials: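 Using transiently transfected HepG2 cells, reporter transcription driven by cis elements was assessed 24 h after dosing. Signal was fluorescence of capillary-separated RT-PCR products, with DMSO defining baseline activity.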

In experiment [3] the target is Transcription factor Sp1 (Homo sapiens) (UniProt P08047). Nature of the experiment: ATG_Sp1_CIS: Attagene CIS-FACTORIAL HepG2 Assay for human Specificity Protein 1 (Sp1) (AID 2282961). The conditions noted are these: HepG2 Sp1 cis-reporter transcription, actives raise or lower the signal. The essentials: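 After transient transfection of HepG2 cells with cis-promoter reporter units and 24 h chemical treatment, reporter transcripts were quantified by RT-PCR and capillary electrophoresis fluorescence. Gain- and loss-of-signal fitted against DMSO.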
Sequence of Transcription factor Sp1 (Homo sapiens) (P08047 whole entry, looked up): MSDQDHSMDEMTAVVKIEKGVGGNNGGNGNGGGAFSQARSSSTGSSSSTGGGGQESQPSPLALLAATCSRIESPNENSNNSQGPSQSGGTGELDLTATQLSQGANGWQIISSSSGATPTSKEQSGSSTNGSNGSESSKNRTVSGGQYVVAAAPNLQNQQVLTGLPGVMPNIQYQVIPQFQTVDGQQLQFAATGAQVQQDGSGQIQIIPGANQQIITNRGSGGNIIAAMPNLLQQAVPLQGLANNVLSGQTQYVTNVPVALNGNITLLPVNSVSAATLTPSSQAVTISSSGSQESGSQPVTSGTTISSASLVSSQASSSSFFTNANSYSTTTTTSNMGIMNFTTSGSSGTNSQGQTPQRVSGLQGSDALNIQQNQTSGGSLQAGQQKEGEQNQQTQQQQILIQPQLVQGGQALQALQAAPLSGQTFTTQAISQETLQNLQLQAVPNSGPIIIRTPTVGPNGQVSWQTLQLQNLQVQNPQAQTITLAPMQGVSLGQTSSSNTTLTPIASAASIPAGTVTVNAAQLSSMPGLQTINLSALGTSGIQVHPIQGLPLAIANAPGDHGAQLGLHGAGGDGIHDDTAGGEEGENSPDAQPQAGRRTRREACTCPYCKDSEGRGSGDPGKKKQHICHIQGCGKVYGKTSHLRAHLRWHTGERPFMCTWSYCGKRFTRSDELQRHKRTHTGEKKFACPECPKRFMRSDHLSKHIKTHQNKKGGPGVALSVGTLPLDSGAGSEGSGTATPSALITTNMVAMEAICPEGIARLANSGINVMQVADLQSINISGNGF

Experiment [4] in a line: ATG_SREBP_CIS: Attagene CIS-FACTORIAL HepG2 Assay for human Sterol Regulatory Element Binding (SREBP) (AID 2282962). The settings on record: HepG2 Attagene cis-factorial SREBP reporter, mRNA; actives raise or lower the signal. The essentials: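 Twenty-four hours after chemical dosing of transfected HepG2 cultures, reporter RNA was converted to cDNA, amplified, end-labelled with 6-FAM and resolved by capillary electrophoresis. Responses were fitted relative to DMSO.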

The target of experiment [5] is Signal transducer and activator of transcription 3 (Homo sapiens) (UniProt P40763). Briefly: ATG_STAT3_CIS: Attagene CIS-FACTORIAL HepG2 Assay for human Signal Transducer and Activator of Transcription 3 (STAT3) (AID 2282963). The settings on record: HepG2, Attagene cis-factorial STAT3 reporter transcription; actives raise or lower the signal. The essentials:
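Endogenous STAT3-responsive cis-element activity was read in transiently transfected HepG2 cells after 24 h treatment. Reporter transcripts were quantified via RT-PCR and capillary electrophoresis, with DMSO as negative control and bidirectional curve fitting.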

The nature of experiment [6]: ATG_TA_CIS: Attagene CIS-FACTORIAL HepG2 Assay for human TA Basal Promoter (AID 2282964). The settings on record: HepG2 Attagene CIS-factorial TA basal promoter reporter; actives raise or lower the signal. The essentials:
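Multiplexed mRNA reporter assay, HepG2, 24 h. Reporter cDNA amplified, 6-FAM primer-extended, HpaI-cut, CE-sized; DMSO = negative control and baseline.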

Experiment [7] can be described thus: ATG_TCF_b_cat_CIS: Attagene CIS-FACTORIAL HepG2 Assay for human T-Cell-Factor with beta-catenin (TCF/b-cat) (AID 2282965). The conditions noted are these: HepG2 TCF/beta-catenin cis-reporter transcription, actives raise or lower the signal. The essentials: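 Endogenous TCF/LEF activity read as reporter transcript level via RT-PCR and capillary electrophoresis fluorescence in transfected HepG2, 24 h exposure; gain or loss of signal fitted against DMSO controls.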

The nature of experiment [8]: ATG_TAL_CIS: Attagene CIS-FACTORIAL HepG2 Assay for human TAL Basal Promoter (AID 2282966).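 Further: background control endpoint measuring basal TAL promoter reporter mRNA not a specific factor.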 The settings on record: HepG2 Attagene cis-factorial TAL promoter reporter; actives raise or lower the signal. In outline: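 HepG2 cells transiently transfected with multiplexed cis-promoter reporter units, dosed 24 h. Reporter mRNA quantified by RT-PCR, 6-FAM labelling, HpaI digestion and capillary electrophoresis; TAL basal promoter serves as background control, fitted bidirectionally versus DMSO.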

Experiment [9] can be described thus: ATG_TGFb_CIS: Attagene CIS-FACTORIAL HepG2 Assay for human Transforming Growth Factor (TGF) (AID 2282967). The settings on record: HepG2 Attagene CIS TGFb reporter, mRNA transcription; actives raise or lower the signal. The essentials:
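Transcript-level reporter readout: HepG2 transfectants, 24 h exposure, RNA to cDNA, reporter-specific PCR, fluorescent primer extension, capillary sizing against ROX standards. Gain- or loss-of-signal relative to DMSO.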

The nature of experiment [10]: ATG_VDRE_CIS: Attagene CIS-FACTORIAL HepG2 Assay for human Vitamin D Receptor Element (VDRE) (AID 2282968). The settings on record: HepG2 VDRE cis-reporter transcription, actives raise or lower the signal. In outline: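 Reporter mRNA induction, quantified by capillary electrophoresis of fluorescently labelled RT-PCR products, was read 24 h after dosing HepG2 cells carrying transiently transfected cis-regulated reporter units; gain or loss relative to DMSO.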

For experiment [11], the target named is Nuclear receptor subfamily 1 group I member 3 (Homo sapiens) (UniProt Q14994). Briefly: ATG_CAR_TRANS: Attagene TRANS-FACTORIAL HepG2 Assay for human Constitutive Androstane Receptor (CAR) (AID 2282969; active means hit-call score of the fitted dose curve at least 0.9, where 1 is the maximum;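 further: activators raise reporter mRNA above DMSO so AC50 marks induction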). The conditions noted are these: HepG2 Attagene TRANS-FACTORIAL CAR reporter. The essentials:
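Readout is reporter mRNA induction, quantified by fluorescent primer extension and capillary electrophoresis after RT-PCR. Cells were HepG2 transiently carrying chimeric NR-Gal4 constructs with GAL4-UAS reporters, treated for 24 h; activity scored upward from DMSO.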

Experiment [12] concerns the target X-box-binding protein 1 (Homo sapiens) (UniProt P17861). Briefly: ATG_Xbp1_CIS: Attagene CIS-FACTORIAL HepG2 Assay for human X-box Binding Protein 1 (XBP1) (AID 2282972). The conditions noted are these: HepG2 XBP1 cis-element reporter, Attagene multiplex; actives raise or lower the signal. The essentials: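 After a 24-hour chemical exposure of HepG2 cells carrying cis-regulated reporters, reporter mRNA levels are assessed. Quantification uses RT-PCR, 6-FAM labelling and capillary electrophoresis. Gain- or loss-of-signal is fitted against DMSO.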

In experiment [13] the target is Androgen receptor (Homo sapiens) (UniProt P10275). Briefly: ATG_AR_TRANS: Attagene TRANS-FACTORIAL HepG2 Assay for human Androgen Receptor (AR) (AID 2282973; active means hit-call score of the fitted dose curve at least 0.9, where 1 is the maximum). The settings on record: HepG2 Attagene TRANS-FACTORIAL AR reporter transcription. In outline:
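HepG2 cells transiently transfected with AR-Gal4 chimera and GAL4-UAS reporter units; chemical exposure 24 h. Reporter mRNA quantified by RT-PCR with fluorescent labelling and capillary electrophoresis; gain-of-signal fitted against DMSO.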

Experiment [14] is described as follows: ATG_M_19_TRANS: Attagene TRANS-FACTORIAL HepG2 Assay for M19 Transcription Factor (Internal Marker) (AID 2282974; active means hit-call score of the fitted dose curve at least 0.9, where 1 is the maximum). The settings on record: HepG2 Attagene TRANS-FACTORIAL M19 internal marker reporter. In outline:
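Gain-of-signal in reporter mRNA, relative to DMSO, was scored from capillary electrophoresis fluorescence. HepG2 cells carried transiently transfected multiple reporter transcription units and were incubated with test chemicals for 24 h.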

Experiment [15] concerns the target Glucocorticoid receptor (Homo sapiens) (UniProt P04150). Nature of the experiment: ATG_GR_TRANS: Attagene TRANS-FACTORIAL HepG2 Assay for human Glucocorticoid Receptor (GR) (AID 2282978; active means hit-call score of the fitted dose curve at least 0.9, where 1 is the maximum;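 further: activators score as hits since higher reporter transcript over DMSO is fitted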). The conditions noted are these: HepG2 Attagene TRANS GR reporter, mRNA transcription. In outline:
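HepG2 transient transfection, multiple reporter units, GAL4-UAS under NR-GAL4 chimera control. 24 h treatment. Reporter mRNA by RT-PCR/CE fluorescence, DMSO as negative control.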

Experiment [16] concerns the target Estrogen-related receptor gamma (Homo sapiens) (UniProt P62508). Briefly: ATG_ERRg_TRANS: Attagene TRANS-FACTORIAL HepG2 Assay for human Estrogen-Related Receptor gamma (ERRg) (AID 2282977; active means hit-call score of the fitted dose curve at least 0.9, where 1 is the maximum;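 further: hits increase reporter signal over DMSO so potencies reflect activators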). The settings on record: HepG2 Attagene TRANS reporter, ERRg transactivation. The essentials:
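HepG2 cells transiently transfected with multiplexed GAL4-UAS reporter units driven by chimeric NR-Gal4 proteins; 24 h exposure. Reporter mRNA quantified by RT-PCR, fluorescent labelling, HpaI digestion and capillary electrophoresis; gain of signal vs DMSO.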

Experiment [17] concerns the target Estrogen receptor (Homo sapiens) (UniProt P03372). Briefly: ATG_ERa_TRANS: Attagene TRANS-FACTORIAL HepG2 Assay for human Estrogen Receptor alpha (ERa) (AID 2282970; active means hit-call score of the fitted dose curve at least 0.9, where 1 is the maximum). The conditions noted are these: HepG2 Attagene TRANS ERa GAL4 reporter, mRNA. The essentials:
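HepG2 cells transiently transfected with multiplexed GAL4-UAS reporter units read out chimeric NR-Gal4 activity. After 24 h compound exposure, reporter mRNA was quantified by RT-PCR, 6-FAM labeling, HpaI digestion and capillary electrophoresis, relative to DMSO.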

Experiment [18] has as its target Bile acid receptor (Homo sapiens) (UniProt Q96RI1). Nature of the experiment: ATG_FXR_TRANS: Attagene TRANS-FACTORIAL HepG2 Assay for Farnesoid X Receptor (FXR) (AID 2282979; active means hit-call score of the fitted dose curve at least 0.9, where 1 is the maximum;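 further: hits raise reporter mRNA above DMSO so AC50 marks FXR activation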). The conditions noted are these: HepG2 Attagene TRANS FXR-GAL4 reporter transcription. The essentials: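 HepG2 cells were transiently transfected with GAL4-UAS reporters driven by chimeric NR-Gal4 proteins and dosed for 24 h. Reporter mRNA was quantified by RT-PCR, fluorescent labelling, HpaI digestion and capillary electrophoresis, with gain of signal scored versus DMSO.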

Inconclusive results are not listed. Calls of active or inactive are those of the source. How the source made its calls, unless noted: active means hit-call score of the fitted dose curve at least 0.9, where 1 is the maximum; inactive means score below 0.9.

Sequence of Nuclear receptor subfamily 1 group I member 3 (Homo sapiens) (Q14994 whole entry, looked up, the tested form may be a part): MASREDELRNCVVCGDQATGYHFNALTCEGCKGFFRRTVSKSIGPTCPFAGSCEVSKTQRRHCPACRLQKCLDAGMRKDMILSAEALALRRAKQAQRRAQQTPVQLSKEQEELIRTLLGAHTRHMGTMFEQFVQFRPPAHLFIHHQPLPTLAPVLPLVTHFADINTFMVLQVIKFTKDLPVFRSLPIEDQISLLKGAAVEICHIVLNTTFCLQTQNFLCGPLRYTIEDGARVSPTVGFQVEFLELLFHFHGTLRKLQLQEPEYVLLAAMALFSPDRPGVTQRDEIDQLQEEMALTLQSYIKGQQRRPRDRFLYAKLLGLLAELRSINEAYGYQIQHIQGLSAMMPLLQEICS
Sequence of X-box-binding protein 1 (Homo sapiens) (P17861 whole entry, looked up): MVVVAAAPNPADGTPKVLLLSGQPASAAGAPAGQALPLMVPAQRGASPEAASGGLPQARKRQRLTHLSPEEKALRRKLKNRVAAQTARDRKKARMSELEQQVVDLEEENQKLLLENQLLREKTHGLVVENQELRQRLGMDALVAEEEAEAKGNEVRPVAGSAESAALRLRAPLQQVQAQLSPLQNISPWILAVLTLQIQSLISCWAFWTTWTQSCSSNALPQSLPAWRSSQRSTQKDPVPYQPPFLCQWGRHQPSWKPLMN
Sequence of Signal transducer and activator of transcription 3 (Homo sapiens) (P40763 whole entry, looked up): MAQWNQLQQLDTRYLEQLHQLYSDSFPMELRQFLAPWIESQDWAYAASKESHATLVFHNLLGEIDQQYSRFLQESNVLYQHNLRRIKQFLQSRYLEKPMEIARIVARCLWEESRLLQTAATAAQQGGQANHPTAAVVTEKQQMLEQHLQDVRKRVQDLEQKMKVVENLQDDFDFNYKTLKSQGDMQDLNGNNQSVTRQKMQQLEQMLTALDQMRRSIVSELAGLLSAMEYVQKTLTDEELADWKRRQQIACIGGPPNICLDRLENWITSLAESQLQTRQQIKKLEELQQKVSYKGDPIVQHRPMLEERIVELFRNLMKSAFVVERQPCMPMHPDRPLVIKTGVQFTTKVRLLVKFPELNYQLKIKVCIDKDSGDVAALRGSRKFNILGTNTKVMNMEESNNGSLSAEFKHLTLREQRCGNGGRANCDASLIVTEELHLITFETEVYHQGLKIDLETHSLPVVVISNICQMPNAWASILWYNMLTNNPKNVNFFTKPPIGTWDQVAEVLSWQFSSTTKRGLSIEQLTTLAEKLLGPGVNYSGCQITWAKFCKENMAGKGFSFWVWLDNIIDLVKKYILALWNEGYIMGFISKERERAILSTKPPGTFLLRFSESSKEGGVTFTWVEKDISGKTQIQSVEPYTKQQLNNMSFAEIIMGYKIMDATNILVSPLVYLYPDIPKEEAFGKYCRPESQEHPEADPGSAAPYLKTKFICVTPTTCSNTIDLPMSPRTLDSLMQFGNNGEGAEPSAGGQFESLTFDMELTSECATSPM
Sequence of Glucocorticoid receptor (Homo sapiens) (P04150 whole entry, looked up, the tested form may be a part): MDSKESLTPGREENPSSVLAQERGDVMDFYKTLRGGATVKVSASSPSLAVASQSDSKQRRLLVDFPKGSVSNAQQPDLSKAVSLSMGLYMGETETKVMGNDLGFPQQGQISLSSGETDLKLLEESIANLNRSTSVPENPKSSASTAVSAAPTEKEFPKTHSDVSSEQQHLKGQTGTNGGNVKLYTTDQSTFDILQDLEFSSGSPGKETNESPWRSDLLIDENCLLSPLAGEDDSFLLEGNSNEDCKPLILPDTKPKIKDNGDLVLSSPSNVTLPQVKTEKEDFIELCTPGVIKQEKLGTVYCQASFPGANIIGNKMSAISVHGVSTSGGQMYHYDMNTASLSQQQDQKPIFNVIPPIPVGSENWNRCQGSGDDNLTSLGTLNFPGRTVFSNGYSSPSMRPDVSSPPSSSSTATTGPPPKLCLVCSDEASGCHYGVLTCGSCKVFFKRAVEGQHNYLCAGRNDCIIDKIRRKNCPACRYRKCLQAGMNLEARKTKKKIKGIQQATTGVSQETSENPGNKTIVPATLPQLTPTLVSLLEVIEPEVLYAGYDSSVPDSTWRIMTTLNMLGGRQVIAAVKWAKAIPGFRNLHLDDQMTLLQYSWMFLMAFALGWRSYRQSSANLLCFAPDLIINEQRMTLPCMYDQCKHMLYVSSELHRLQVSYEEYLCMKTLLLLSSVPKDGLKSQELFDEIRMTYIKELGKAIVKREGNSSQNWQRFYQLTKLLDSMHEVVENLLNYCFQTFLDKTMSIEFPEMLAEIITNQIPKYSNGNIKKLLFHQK
Sequence of Bile acid receptor (Homo sapiens) (Q96RI1 whole entry, looked up, the tested form may be a part): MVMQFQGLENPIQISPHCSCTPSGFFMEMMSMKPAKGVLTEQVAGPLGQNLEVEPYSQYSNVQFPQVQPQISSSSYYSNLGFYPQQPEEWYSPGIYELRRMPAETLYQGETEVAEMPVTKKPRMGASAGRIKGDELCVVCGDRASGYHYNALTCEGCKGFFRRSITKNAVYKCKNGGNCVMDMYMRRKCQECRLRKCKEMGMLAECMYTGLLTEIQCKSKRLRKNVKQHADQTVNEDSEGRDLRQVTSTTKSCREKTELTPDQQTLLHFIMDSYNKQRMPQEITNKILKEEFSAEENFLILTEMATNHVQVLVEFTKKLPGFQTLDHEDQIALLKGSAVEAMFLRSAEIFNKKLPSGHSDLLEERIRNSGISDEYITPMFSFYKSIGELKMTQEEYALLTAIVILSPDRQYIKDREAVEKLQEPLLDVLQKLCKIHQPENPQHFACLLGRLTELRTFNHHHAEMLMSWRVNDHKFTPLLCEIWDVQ
Sequence of Androgen receptor (Homo sapiens) (P10275 whole entry, looked up, the tested form may be a part): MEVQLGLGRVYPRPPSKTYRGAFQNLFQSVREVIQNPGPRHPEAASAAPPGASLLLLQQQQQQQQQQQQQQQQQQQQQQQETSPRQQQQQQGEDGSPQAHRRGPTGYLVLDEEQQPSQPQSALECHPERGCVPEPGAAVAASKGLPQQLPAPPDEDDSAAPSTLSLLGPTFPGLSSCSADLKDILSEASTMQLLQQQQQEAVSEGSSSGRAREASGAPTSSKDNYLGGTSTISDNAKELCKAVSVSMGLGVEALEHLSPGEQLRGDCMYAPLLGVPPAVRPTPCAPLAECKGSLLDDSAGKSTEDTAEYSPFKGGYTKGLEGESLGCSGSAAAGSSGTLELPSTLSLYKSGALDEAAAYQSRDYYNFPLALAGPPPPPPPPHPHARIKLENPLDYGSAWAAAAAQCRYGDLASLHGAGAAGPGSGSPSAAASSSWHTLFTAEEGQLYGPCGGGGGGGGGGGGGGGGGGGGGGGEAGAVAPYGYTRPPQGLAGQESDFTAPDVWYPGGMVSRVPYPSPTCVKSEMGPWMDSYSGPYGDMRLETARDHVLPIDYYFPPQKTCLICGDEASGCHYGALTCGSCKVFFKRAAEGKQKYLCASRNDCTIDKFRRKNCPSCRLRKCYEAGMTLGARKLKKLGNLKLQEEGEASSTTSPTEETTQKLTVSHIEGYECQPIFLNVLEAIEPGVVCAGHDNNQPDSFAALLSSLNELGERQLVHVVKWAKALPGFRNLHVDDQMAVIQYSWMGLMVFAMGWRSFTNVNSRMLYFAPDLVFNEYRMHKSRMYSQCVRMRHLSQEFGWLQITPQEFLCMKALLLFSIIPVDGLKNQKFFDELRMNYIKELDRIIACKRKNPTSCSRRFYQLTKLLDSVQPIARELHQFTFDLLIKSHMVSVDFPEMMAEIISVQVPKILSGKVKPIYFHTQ
Sequence of Estrogen receptor (Homo sapiens) (P03372 whole entry, looked up, the tested form may be a part): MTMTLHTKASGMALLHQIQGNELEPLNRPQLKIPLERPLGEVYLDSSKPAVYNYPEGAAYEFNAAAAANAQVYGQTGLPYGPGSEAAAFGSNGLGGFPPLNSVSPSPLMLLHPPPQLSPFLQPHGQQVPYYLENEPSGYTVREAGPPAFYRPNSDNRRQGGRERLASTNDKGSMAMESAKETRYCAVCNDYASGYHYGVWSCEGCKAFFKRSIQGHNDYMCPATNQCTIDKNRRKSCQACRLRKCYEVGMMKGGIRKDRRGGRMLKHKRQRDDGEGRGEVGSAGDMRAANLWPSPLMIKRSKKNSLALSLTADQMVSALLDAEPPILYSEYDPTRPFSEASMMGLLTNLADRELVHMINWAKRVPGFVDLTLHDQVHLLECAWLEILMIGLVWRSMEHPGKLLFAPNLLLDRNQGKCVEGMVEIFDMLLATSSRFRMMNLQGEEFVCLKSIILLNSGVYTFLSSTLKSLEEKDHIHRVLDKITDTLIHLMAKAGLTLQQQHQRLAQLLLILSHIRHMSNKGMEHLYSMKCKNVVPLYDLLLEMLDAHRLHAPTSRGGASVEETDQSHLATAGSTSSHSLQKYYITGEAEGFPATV

Regarding `CN(C1CCCCC1)C1CCCCC1`, the compound was classed as inactive in experiment [1], in experiment [2], in experiment [3], in [4], in experiment [5] and in [6]. Also, the compound was called inactive in [7], in experiment [8], in experiment [9], in [10], in [11] and in experiment [12]. Also, the result in [13], in experiment [14] and in experiment [15] was inactive.

Turning to `C[CH2][Hg][S]c1ccccc1C(=O)O`, the concentration at half-maximal activity (AC50) was 2.97 µM (active) in experiment [1]; 2.56 µM (active) in experiment [2]; 1.51 µM (active) in experiment [3]; 2.66 µM (active) in experiment [4]; 6.54 µM (active) in experiment [7]; 1.87 µM (active) in [8]. For the same compound, the AC50 is 3 µM (active) in [10] and 2.7 µM (active) in experiment [12]. Moreover, the outcome in [5], in experiment [6], in experiment [9], in [11], in [13] and in experiment [16] was inactive. In addition, the outcome in experiment [15] was inactive.

For the compound `COC(=O)c1cc(Oc2ccc(Cl)cc2Cl)ccc1[N+](=O)[O-]`, the AC50 in [1] is 16.6 µM (active); in [6], 27.1 µM (active); in [9] it was 66.8 µM (active); in experiment [10] it was 10.8 µM (active). Also, the result in [2], in [3], in experiment [4], in [5], in [7] and in [8] was inactive. For the same compound, the call in experiment [11], in experiment [17], in experiment [12] and in experiment [18] was inactive.

On to `O=C(NC(=O)c1c(F)cccc1F)Nc1ccc(Cl)cc1`, for which the compound was classed as inactive in experiment [1], in [2], in [3], in [4], in experiment [5] and in experiment [6]. Further, the call in experiment [7], in experiment [8], in experiment [9], in [10], in [11] and in experiment [17] was inactive. Besides, the call in experiment [12], in experiment [14] and in experiment [18] was inactive.

As usually defined, the AC50 is the concentration giving half of the maximal activity seen.
